From PubChem BioAssay AID1159580 (chemical genetic matrix, 2015)
The campaign covered roughly 5,500 compounds. About 2,000 (36%) were called active. Another 18% or so got no clear call; they are omitted. Rule as the data show it: active = normalized growth mostly below about 0.91 (no sharp cut-off); inconclusive = no clear call, values can overlap the other calls; inactive = mostly above about 0.92. This is one part of the list.

Assay: chemical genetic growth profiling, strain panel (AID 1159580);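 also: tested at 20 µM; growth read once vehicle control cultures reached saturation at 30 °C; 1 = growth at the plate median or of vehicle wells; lower values mean less growth of the strain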
Settings: S. cerevisiae deletion strains, growth OD
[1] = locus YAL040C, strain CLN3, hits give low values
[2] = locus YDR150W, strain NUM1, hits give low values
[3] = locus YER002W, strain NOP16, hits give low values
[4] = locus YJR075W, strain HOC1, hits give low values
[5] = locus YNL128W, strain TEP1, hits give low values
[6] = locus YNL153C, strain GIM3, hits give low values
[7] = locus YNL197C, strain WHI3, hits give low values
[8] = locus YNL224C, strain SQS1, hits give low values
[9] = locus YOR083W, strain WHI5 (second series), hits give low values
[10] = locus YPL241C, strain CIN2, hits give low values
[11] = locus YGR078C, strain PAC10, hits give low values
[12] = locus YNL322C, strain KRE1, hits give low values
[13] = locus YHR030C, strain SLT2, hits give low values
[14] = locus YHR079C, strain IRE1, hits give low values
[15] = locus YJL095W, strain BCK1, hits give low values
[16] = locus YJR066W, strain TOR1, hits give low values
[17] = locus YLR113W, strain HOG1, hits give low values
[18] = locus YNL183C, strain NPR1, hits give low values
[19] = locus YOR231W, strain MKK1, hits give low values
[20] = locus YPL256C, strain CLN2, hits give low values
[21] = locus YDL101C, strain DUN1, hits give low values

Measured: normalized growth

NCC(O)c1cc(O)c(O)cc1F (stereo unspecified)
inactive: [1] 1 | [2] 1.02 | [3] 1.01 | [4] 1.03 | [5] 1.03 | [6] 1.01 | locus YNL175C, strain NOP13, hits give low values 0.978 | [7] 0.994 | [8] 1.01 | [9] 1.04 | [10] 1.01

NC(Cc1cc(O)c(O)cc1O)C(=O)O (stereo unspecified)
inactive: [1] 1 | locus YCL061C, strain MRC1 (second series), hits give low values 0.967 | locus YDR363W, strain ESC2, hits give low values 0.977 | [3] 1.01 | [11] 0.979 | [4] 0.956 | [5] 0.976 | [7] 0.98 | [8] 1.03 | [12] 0.942 | [9] 1.01

NCCc1cc(O)c(O)cc1O
active: locus YAL021C, strain ccr4, hits give low values 0.856 | locus YBR231C, strain swc5, hits give low values 0.884 | locus YDR069C, strain doa4, hits give low values 0.833 | locus YEL003W, strain gim4, hits give low values 0.908 | locus YER015W, strain faa2, hits give low values 0.887 | locus YER155C, strain BEM2 (second series), hits give low values 0.847 | locus YGL173C, strain kem1, hits give low values 0.838 | locus YHR027C, strain rpn1, hits give low values 0.9 | locus YJL164C, strain tpk1, hits give low values 0.914 | locus YJL166W, strain qcr8, hits give low values 0.877 | locus YLR342W, strain FKS1, hits give low values 0.861 | locus YMR058W, strain fet3, hits give low values 0.697 | locus YNL209W, strain ssb2, hits give low values 0.899 | locus YNL248C, strain rpa49, hits give low values 0.807 | locus YOR106W, strain vam3, hits give low values 0.805 | locus YPL051W, strain arl3, hits give low values 0.854 | locus YPL106C, strain sse1, hits give low values 0.847
inactive: locus YAL026C, strain drs2, hits give low values 0.924 | locus YAL030W, strain snc1, hits give low values 0.938 | locus YBL061C, strain skt5, hits give low values 0.948 | locus YBR009C, strain hhf1, hits give low values 0.963 | locus YBR023C, strain chs3, hits give low values 0.94 | locus YBR171W, strain sec66, hits give low values 0.983 | locus YBR279W, strain paf1, hits give low values 0.948 | locus YCL011C, strain gbp2, hits give low values 0.96 | locus YCL016C, strain dcc1, hits give low values 0.962 | locus YCL061C, strain MRC1, hits give low values 0.934 | locus YCL069W, strain vba3, hits give low values 0.966 | locus YCR088W, strain abp1, hits give low values 0.999 | locus YDL005C, strain med2, hits give low values 1.01 | locus YDL040C, strain nat1, hits give low values 0.995 | locus YDR001C, strain nth1, hits give low values 1 | locus YDR137W, strain rgp1, hits give low values 0.993 | locus YDR159W, strain sac3, hits give low values 1.02 | locus YDR195W, strain ref2 0.97 | locus YDR297W, strain sur2, hits give low values 0.941 | locus YDR334W, strain swr1, hits give low values 0.951 | locus YDR335W, strain msn5, hits give low values 0.924 | locus YDR392W, strain spt3, hits give low values 0.882 | locus YEL037C, strain rad23, hits give low values 0.964 | locus YEL061C, strain CIN8 (second series), hits give low values 0.987 | locus YER016W, strain bim1, hits give low values 0.967 | locus YER111C, strain swi4, hits give low values 0.966 | locus YFR010W, strain ubp6, hits give low values 0.921 | locus YGL167C, strain pmr1, hits give low values 0.976 | locus YGL227W, strain vid30, hits give low values 1.01 | locus YGL240W, strain doc1, hits give low values 0.917 | locus YGL253W, strain hxk2, hits give low values 0.963 | locus YHR013C, strain ard1, hits give low values 0.954 | [13] 0.975 | [14] 0.938 | locus YHR142W, strain chs7, hits give low values 0.949 | locus YJL092W, strain hpr5, hits give low values 0.953 | locus YJL095W, strain BCK1 (second series), hits give low values 0.964 | [15] 0.989 | locus YJL115W, strain asf1, hits give low values 0.984 | locus YJL129C, strain trk1, hits give low values 1.09 | locus YJL154C, strain vps35, hits give low values 1.01 | [16] 0.919 | locus YKL160W, strain elf1, hits give low values 0.945 | locus YKR026C, strain gcn3, hits give low values 0.997 | locus YKR091W, strain srl3, hits give low values 1 | locus YLL001W, strain dnm1, hits give low values 0.921 | locus YLL026W, hits give low values 0.933 | locus YLL041C, strain sdh2, hits give low values 1.01 | locus YLR027C, strain aat2, hits give low values 0.931 | [17] 1 | locus YLR221C, strain rsa3, hits give low values 0.939 | locus YLR258W, strain gsy2, hits give low values 0.964 | locus YLR262C, strain YPT6 (second series), hits give low values 0.901 | locus YLR320W, strain mms22, hits give low values 0.884 | locus YLR357W, strain rsc2, hits give low values 0.901 | locus YLR370C, strain arc18, hits give low values 0.931 | locus YLR384C, strain iki3, hits give low values 0.981 | locus YML120C, strain ndi1, hits give low values 0.95 | locus YMR125W, strain sto1, hits give low values 1.01 | locus YMR129W, hits give low values 0.991 | locus YMR205C, strain PFK2, hits give low values 0.943 | locus YMR231W, strain pep5, hits give low values 0.98 | locus YNL071W, strain lat1, hits give low values 0.952 | [18] 0.956 | locus YNL322C, strain KRE1 (second series), hits give low values 0.995 | locus YNR049C, strain mso1, hits give low values 0.987 | locus YOR001W, strain rrp6, hits give low values 0.934 | locus YOR070C, strain gyp1, hits give low values 0.965 | locus YOR080W, strain dia2, hits give low values 0.937 | locus YOR083W, strain WHI5, hits give low values 0.896 | [19] 0.994 | locus YOR265W, strain rbl2, hits give low values 0.966 | locus YOR270C, strain vph1, hits give low values 0.951 | locus YOR290C, strain snf2, hits give low values 0.948 | locus YPL078C, strain atp4, hits give low values 0.931 | locus YPL240C, strain hsp82, hits give low values 0.985 | [20] 0.971

O=C(c1cccc([N+](=O)[O-])c1)c1cc2cc(Br)cc(Br)c2o1
inactive: locus YAL013W, strain DEP1, hits give low values 0.993 | locus YBR229C, strain ROT2, hits give low values 0.997 | [21] 1.01 | locus YDL134C, strain PPH21, hits give low values 0.994 | [2] 0.952 | locus YEL061C, strain CIN8, hits give low values 0.983 | [11] 0.989 | locus YGR229C, strain SMI1, hits give low values 1 | [13] 0.837 | locus YHR087W, strain rtc3, hits give low values 0.981 | locus YJR043C, strain POL32, hits give low values 0.997 | [4] 0.975 | locus YKL190W, strain CNB1, hits give low values 0.996 | locus YLR039C, strain RIC1, hits give low values 0.954 | locus YLR058C, strain SHM2 (second series), hits give low values 0.994 | locus YLR085C, strain ARP6, hits give low values 0.847 | locus YLR262C, strain YPT6, hits give low values 0.974 | locus YML094W, strain GIM5, hits give low values 0.988 | locus YMR219W, strain ESC1, hits give low values 0.994 | locus YMR263W, strain SAP30, hits give low values 0.96 | locus YMR307W, strain GAS1, hits give low values 0.864 | [6] 0.988 | locus YNL298W, strain CLA4 (second series), hits give low values 0.948 | [12] 0.991 | locus YNR030W, strain Alg12, hits give low values 0.953 | locus YOL006C, strain TOP1, hits give low values 0.935 | locus YPL055C, strain LGE1, hits give low values 0.974 | [10] 0.942 | locus YPR135W, strain CTF4, hits give low values 0.964

CN1c2ccccc2C(C)(C)C12C=Cc1cc(O)ccc1O2 (stereo unspecified)
inactive: locus YAR019C, strain CDC15, hits give low values 0.981 | locus YBL105C, strain PKC1, hits give low values 0.981 | locus YBR135W, strain CKS1, hits give low values 0.977 | locus YBR136W, strain MEC1, hits give low values 0.981 | locus YBR160W, strain CDC28, hits give low values 0.984 | locus YDL017W, strain CDC7, hits give low values 0.974 | locus YDL028C, strain MPS1, hits give low values 0.979 | [21] 0.975 | locus YDL108W, strain KIN28, hits give low values 0.974 | locus YDL132W, strain cdc53, hits give low values 0.977 | locus YDL214C, strain PRR2, hits give low values 0.986 | locus YDR052C, strain DBF4, hits give low values 0.982 | locus YDR054C, strain cdc34, hits give low values 0.97 | locus YDR226W, strain ADK1, hits give low values 0.972 | locus YDR477W, strain SNF1, hits give low values 0.971 | locus YER123W, strain YCK3, hits give low values 0.987 | locus YER133W, strain GLC7, hits give low values 0.974 | locus YFL009W, strain cdc4, hits give low values 0.968 | locus YFL029C, strain CAK1, hits give low values 0.978 | locus YFR003C, strain YPI1, hits give low values 0.976 | locus YFR019W, strain FAB1, hits give low values 0.993 | locus YFR028C, strain CDC14, hits give low values 0.976 | locus YGR040W, strain KSS1, hits give low values 0.972 | locus YGR052W, strain FMP48, hits give low values 1.01 | locus YGR092W, strain DBF2, hits give low values 0.996 | [13] 0.897 | [14] 1.01 | locus YHR082C, strain KSP1, hits give low values 1.06 | locus YHR205W, strain SCH9, hits give low values 0.985 | locus YIL147C, strain SLN1, hits give low values 0.978 | [15] 1.01 | locus YJL128C, strain PBS2, hits give low values 0.942 | locus YJL157C, strain FAR1, hits give low values 0.978 | locus YJR016C, strain ILV3, hits give low values 0.968 | locus YJR066W, strain TOR1 (second series), hits give low values 0.965 | [16] 1.08 | locus YKL048C, strain ELM1, hits give low values 0.975 | locus YKL067W, strain YNK1, hits give low values 0.975 | locus YKL101W, strain HSL1, hits give low values 0.962 | locus YKL193C, strain SDS22, hits give low values 0.973 | locus YKL203C, strain TOR2, hits give low values 1.05 | [17] 0.891 | locus YLR133W, strain CKI1, hits give low values 0.984 | locus YLR403W, strain SFP1, hits give low values 1.01 | locus YML070W, strain DAK1, hits give low values 0.978 | locus YMR001C, strain CDC5, hits give low values 0.971 | locus YMR205C, strain PFK2 (second series), hits give low values 0.991 | locus YMR277W, strain FCP1, hits give low values 0.973 | locus YNL006W, strain LST8, hits give low values 0.978 | locus YNL020C, strain ARK1, hits give low values 0.982 | locus YNL161W, strain CBK1, hits give low values 0.973 | [18] 1.08 | locus YNL207W, strain RIO2, hits give low values 0.974 | locus YNL222W, strain SSU72, hits give low values 0.986 | locus YNL307C, strain MCK1 (second series), hits give low values 0.978 | locus YOL078W, strain AVO1, hits give low values 0.975 | locus YOL136C, strain PFK27, hits give low values 0.991 | locus YOR061W, strain CKA2, hits give low values 0.993 | locus YOR119C, strain RIO1, hits give low values 1.05 | [19] 1.02 | locus YOR329C, strain SCD5, hits give low values 0.985 | locus YPL031C, strain PHO85, hits give low values 0.962 | locus YPL153C, strain RAD53, hits give low values 0.958 | locus YPL204W, strain HRR25, hits give low values 0.943 | locus YPL209C, strain IPL1, hits give low values 0.974 | [20] 0.899 | locus YPR025C, strain CCL1, hits give low values 0.993 | locus YPR106W, strain ISR1, hits give low values 0.984 | locus YPR111W, strain DBF20, hits give low values 0.977 | strain NNK1, hits give low values 0.989 | strain TSCII, hits give low values 0.978
